Hits are enriched below; roughly 3.7% of the tested compounds scored in any of these assays.
WRN helicase inh: qHTS for Inhibitors of WRN Helicase; Bifunctional 3'-5' exonuclease/ATP-dependent helicase WRN (Homo sapiens), Q14191; WRN helicase unwinding, fluorescent forked duplex, kinetic; Potency, µM (highest dose often 114 µM), for inactives: at the top dose activity change, negative = inhibition, usual class: inhibitors; 0.46% of 360,000 active; further: potency means the concentration at half of the fitted maximal effect; on the % scale 0 is the no-effect control and ±100 the full control effect; nearly all actives have a fitted effect of over 55% in size
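Primary qHTS, 1536-well format. 20 nM WRN + compound, 15 min RT; start with 100 nM forked fluorophore/quencher duplex, 2 mM ATP (final); kinetic read ex 525/em 598 nm.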
PLK1 PBD block: qHTS for Inhibitors of PLK1-PDB (polo-like kinase 1 - polo-box domain): Primary Screen; Plk1 PBD binding of FITC phosphopeptide, fluorescence polarization; Potency, µM, for the others: max response, negative = inhibition, hits mostly inhibitors; 2.8% of 360,000 active; AID 720504, 2013; further: potency means the concentration at half of the fitted maximal effect; series mostly up to about 57 µM; on the % scale 0 is the no-effect control and ±100 the full control effect; nearly all actives have a fitted effect of over 65% in size
VDR inhibitor: Inhibitors of the vitamin D receptor (VDR): qHTS; Vitamin D3 receptor (Homo sapiens), P11473; VDR-SRC2-3 peptide fluorescence polarization, 2 h; Potency, µM, for inactives: max response, negative = inhibition, hits mostly inhibitors; 0.93% of 400,000 active; further: potency means the concentration at half of the fitted maximal effect; on the % scale 0 is the no-effect control and ±100 the full control effect
Target sequence (P11473 whole entry, looked up): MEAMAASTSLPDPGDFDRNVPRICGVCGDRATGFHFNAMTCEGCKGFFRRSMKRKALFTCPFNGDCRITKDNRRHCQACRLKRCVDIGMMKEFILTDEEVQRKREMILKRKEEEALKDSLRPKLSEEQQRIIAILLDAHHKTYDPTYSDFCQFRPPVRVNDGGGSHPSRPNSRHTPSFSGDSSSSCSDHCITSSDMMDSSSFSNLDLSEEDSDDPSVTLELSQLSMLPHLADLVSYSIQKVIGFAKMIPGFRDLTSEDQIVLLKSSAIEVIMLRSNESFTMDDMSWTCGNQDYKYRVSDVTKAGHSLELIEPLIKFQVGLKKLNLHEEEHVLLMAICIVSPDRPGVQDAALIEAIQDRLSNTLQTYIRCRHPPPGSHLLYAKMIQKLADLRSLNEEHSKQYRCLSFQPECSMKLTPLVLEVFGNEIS
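Measured by FP: displacement of SRC2-3 coactivator peptide from VDR by library compounds, following a two-hour ambient incubation.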
FEN1 inhibitor: qHTS Assay for the Inhibitors of Human Flap endonuclease 1 (FEN1). P39748. Recombinant FEN1 flap cleavage, fluorescence, 15 min. Potency, µM (highest dose often 114 µM), for inactives: at the highest dose activity change, negative = inhibition, most hits filed as inhibitors. 0.35% of 390,000 active. AID 588795, 2011; further: potency means the concentration at half of the fitted maximal effect; on the % scale 0 is the no-effect control and ±100 the full control effect; nearly all actives have a fitted effect of over 65% in size
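Concentration–response screening of FEN1 (10 nM): 15 min compound preincubation at room temperature, reaction started with 50 nM substrate and read at 0 and 15 min. Corrected, normalized data were fitted by a four-parameter Hill equation.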
PI5P4Ka inh: qHTS for Inhibitors of phosphatidylinositol 5-phosphate 4-kinase (PI5P4K); Phosphatidylinositol 5-phosphate 4-kinase type-2 alpha (Homo sapiens), P48426; PI5P4Kalpha enzyme, ADP-Glo luminescence, 60 min; active compounds read low; max response, %; 1.2% of 330,000 active; active means max response of -50% or lower; inconclusive means between -30% and -50%; inactive means -30% or higher; further: value at the top dose of about 77 µM; on the % scale 0 is the no-effect control and ±100 the full control effect
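PI5P4Kalpha ADP-Glo assay; 5 microM ATP final; 60 min RT reaction; HEPES pH 7.4/EGTA/CHAPS, 5% DMSO; controls lacking substrate or enzyme; luminescent end-point.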
TCR activator: Activators of T cell receptors: qHTS campaign; Potency, µM (top dose mostly 9.22 µM), for the others: at the highest dose activation of IL-2 secretion, hits mostly activators; AID 504894, 2011; primary human leukocytes, anti-CD3, IL-2 HTRF, 48 h; 330,000 tested, under 10 active; further: % of control where 0% means no effect
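Primary human leukocytes were stimulated with a-CD3 beads plus compounds for 48 hr without co-stimulation; secreted IL-2 was quantified by HTRF using a-IL-2-K (europium cryptate) and a-IL-2-d2, excited at 320nm with acceptor emission read at 665nm.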
ADP-Glo counter: qHTS for Inhibitors of PI5P4K: ADP-Glo counter assay | shares compounds with PI5P4Ka inh | ADP-Glo detection counter-screen, luciferase luminescence, no enzyme | Potency, µM (titrated, usually from 76.9 µM), inactives show at the highest dose activity change, negative = inhibition, most hits filed as inhibitors | 1,100 tested, under 10 active | AID 743285, 2014
The depositor's hits bear a star; ? = inconclusive; nt = no result shown; [ ] = remark or other dose. Unless noted, the call rests on the fitted dose curve; in most records, active means well fitted curve in the direction sought with a large enough effect; inconclusive means small, poorly fitted or top-dose-only effect, or another doubt; inactive means no such curve, though single readings can be large; an effect the other way counts as inactive or inconclusive.

SMILES	WRN helicase inh	PLK1 PBD block	VDR inhibitor	FEN1 inhibitor	PI5P4Ka inh	TCR activator	ADP-Glo counter
Cc1ccc2oc(-c3ccccc3C(=O)O)cc(=O)c2c1	-1.6%	-11.9%	-9.1%	-1.6%	3.4	4.9%	nt
O=C(N[C@@H](Cc1ccccc1)C(=O)OCc1ccccc1)c1nc[nH]c1C(=O)NC(c1ccccc1)c1ccccc1	-12.7%	-6.7%	-18.0%	7.7%	7.2	-2.3%	-1.8%
CC[C@H](C)[C@H](NC(=O)[C@H](CCC(=O)O)NC(=O)CNC(=O)[C@@H](NC(=O)[C@H](CCC(=O)O)NC(=O)[C@H](CCC(=O)O)NC(=O)[C@H](CC(C)C)NC(=O)CNC(=O)[C@@H]1CCCN1C(=O)[C@H](CCC(=O)O)NC(=O)[C@@H](N)[C@@H](C)O)C(C)C)C(=O)N[C@@H](CCC(=O)O)C(=O)N[C@@H](CCC(N)=O)C(=O)N[C@@H](CCCCN)C(=O)N[C@@H](CCC(N)=O)C(=O)N[C@@H](CC(C)C)C(=O)N[C@@H](CCC(N)=O)C(=O)O	nt	nt	-6.4%	nt	nt	nt	nt
c1ccc(Cc2nnc3sc(-c4ccco4)nn23)cc1	?	21.2µM*	?	?	-50.7*	8.4%	2.5%
COc1ccc(CC(=O)NCC(c2cccs2)S(=O)(=O)c2ccc(C)cc2)cc1 (stereo unspecified)	nt	nt	7.7%	-13.6%	nt	nt	nt
O=C(NC1CCC(O)CC1)c1cc(-c2ccco2)nc2ccccc12 (stereo unspecified)	?	?	-24.2%	-23.8%	-66.8*	4.1%	-5.9%
CN(C)S(=O)(=O)c1cccc(C(=O)OCC(=O)Nc2sccc2C(N)=O)c1	?	-7.3%	-1.5%	-13.0%	-65.7*	3.0%	-4.3%
CCOc1cc(-c2cc(-c3ccc(C)cc3)nc(N)c2C#N)ccc1O	0.0%	3.4%	16.6%	5.1%	nt	0.1%	nt
CS(=O)(=O)N1N=C(c2ccco2)CC1c1ccco1 (stereo unspecified)	-21.5%[11.6 µM]	-1.9%	-18.2%	6.1%	-64.2*	4.7%	4.8%
Cc1cc(N2C(=O)C(O)=C(C(=O)c3ccco3)C2c2ccc(Cl)cc2)no1 (stereo unspecified)	3.5%	-5.9%	-8.1%	4.8%	-9.0	7.6%	nt
O=C(O)c1sccc1NC(=O)c1c(Cl)cccc1Cl	2.4%	-2.1%	-1.3%	-1.5%	-55.3*	5.1%	1.6%
O=c1[nH]c(SCc2cccc(Cl)c2)nc2c1CCC2	nt	nt	14.3%	11.3%	nt	nt	nt
CCOC(=O)c1ccc(NC(=O)CSc2nccn2C)cc1	1.0%	-14.2%	-3.4%	6.8%	-6.7	-3.7%	nt
C[N+]1(CC(=O)c2ccc3ccccc3c2)CCOCC1	nt	nt	nt	-21.5%	nt	nt	nt
NCCCC[C@H](NC(=O)[C@H](Cc1c[nH]c2ccccc12)NC(=O)[C@H](CC(=O)O)NC(=O)[C@H](Cc1cnc[nH]1)NC(=O)[C@H](CO)NC(=O)[C@H](Cc1c[nH]c2ccccc12)NC(=O)[C@H](Cc1cnc[nH]1)NC(=O)[C@@H]1CCC(=O)N1)C(=O)N1CCC[C@H]1C(=O)NCC(N)=O	nt	nt	-3.3%	nt	nt	nt	nt
CCOc1ccc(/C=c2\sc3nc(-c4ccco4)nn3c2=O)cc1OCC	?	-26.1%	-15.1%	0.8%	-18.0	-6.1%	nt
Cc1ccc(C(CC(=O)NCC2(c3ccccc3)CCCC2)c2ccccc2)c(O)c1 (stereo unspecified)	nt	nt	?	-21.8%	nt	nt	nt
O=C(O)C1CSC(c2coc3ccccc3c2=O)N1 (stereo unspecified)	?	-19.1%	?	8.6%	-66.7*	-0.6%[46.1 µM]	2.3%
Nc1nc(N)c2cc(Sc3ccc4ccccc4c3)ccc2n1	-0.3%	1.4%	13.1%	-6.7%	-50.9*	1.3%	-0.2%
COc1ccc(NC(=O)C2CCN(S(=O)(=O)c3ccc4c(c3)CCCC(=O)N4)CC2)cc1OC	nt	nt	20.5%	1.8%	nt	nt	nt
CCOC(=O)c1cccc(NC(=O)NCc2ccc3c(c2)CCN3C(=O)CC)c1	nt	nt	17.4%	4.5%	nt	nt	nt
O=C(OCC(=O)N1CCCCCC1)c1ccc(Cl)c(S(=O)(=O)N2CCCC2)c1	-27.6%	10.6µM*	?	1.7%	-61.3*	5.1%	2.4%
CS(=O)(=O)c1ccc2nc(NC(=O)c3ccc(NS(=O)(=O)c4cccc([N+](=O)[O-])c4)cc3)sc2c1	-5.2%	-25.5%	-9.3%	-9.1%	-56.8*	-56.5%	-6.7%
O=C1Nc2cc(Cl)ccc2Nc2cscc21	nt	nt	?	-15.9%	nt	4.6%	2.0%
CC(=O)N1CCc2c(sc(NC(=O)CSc3ccc(C)cc3)c2-c2nc3ccccc3s2)C1	nt	nt	10.1%	-0.6%	nt	nt	nt
SMILES	WRN helicase inh	PLK1 PBD block	VDR inhibitor	FEN1 inhibitor	PI5P4Ka inh	TCR activator	ADP-Glo counter
COc1ccc(C(=S)N2CCOCC2)cc1OC(=O)c1ccc(C)cc1	0.3%	-15.9%	7.2%	-20.5%	-0.6	-2.2%	nt
NC(=O)c1ccsc1NC(=O)COC(=O)c1nc(Cl)ccc1Cl	-23.0%	-9.5%	-2.4%	6.6%	-52.7*	3.6%	-3.0%
CSCCOC(=O)c1[nH]c2c(c1C)C(=O)CC(c1ccco1)C2 (stereo unspecified)	56.2µM*	-28.7%	-14.1%	?	-66.1*	3.3%	4.8%
Oc1ccc(CNc2ccc(F)cc2)c2cccnc12	?	3.36µM*	?	-20.7%	-53.5*	0.9%	1.7%
Cc1cc(C)c(NC(=O)CSc2ccc(-c3sc(-c4ccccc4)nc3C)nn2)c(C)c1	nt	nt	-8.2%	-3.3%	nt	nt	nt
COc1cccc2c1C(=O)C[C@]1(CCCC[C@@H]1C)O2	0.2%	-6.2%	4.4%	-10.6%	2.1	-0.1%	-5.2%
COc1ccc(NC(=O)c2cc(-c3ccco3)nc3ccccc23)cc1S(=O)(=O)N1CCOCC1	?	21.2µM*	28.2µM*	?	-58.9*	-2.3%	-10.0%
COc1ccccc1-c1nn2c(-c3cc(C)[nH]n3)nnc2s1	nt	nt	-4.9%	-13.4%	nt	nt	nt
O=C(NCc1ccccc1)c1cc2ccc(O)cc2oc1=O	-8.4%	18.9µM*	?	-2.9%	-66.5*	nt	-12.3%
O=C(COC(=O)c1ccccc1OCCOc1ccccc1)Nc1ccccc1Br	nt	nt	nt	14.8%	nt	nt	nt
CC(=O)Oc1ccc(-c2nc(-c3ccccc3)no2)cc1	nt	nt	nt	-10.8%	nt	nt	nt
CCOC(=O)C1(C)CCCN(C(=O)c2ccccc2C(F)(F)F)C1 (stereo unspecified)	1.0%	-11.3%	nt	nt	-79.4*	nt	-5.2%
CCCCC1=CC2=CC(=O)C(C)(OC(=O)C3CCCC3)C(=O)C2=CO1 (stereo unspecified)	?	?	-17.6%	?	-73.5*	-0.3%	-8.9%
CCOc1ccc(-c2ccc(SC)nn2)cc1	-17.5%	-2.1%	3.2%	5.8%	-50.5*	-2.3%	15.8µM*
Cc1cc(Oc2ccc(C#N)cc2)nc(NCc2ccccc2)n1	-18.9%	2.67µM*	-22.1%	-15.2%	-51.1*	4.7%	1.4%
